PubChem BioAssay (NCI)
About 83,000 compounds went through this panel and 20% of them were active in at least one assay; those are over-represented in the sample as a whole.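 Cells were grown in 96-well plates and exposed to the test compound at a single concentration for 48 hours; results are reported as percent growth, with values below 10 considered active.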 Unmarked numbers belong to inactive results. Activity calls are given as the source filed them.

Assays:
Experiment in all cases: NCI-60 one-dose screen, 48 h (100 = growth as untreated, 0 = no growth, -100 = all killed)
Conditions in all cases: 10 µM
[1] = tested on: SK-MEL-2 melanoma
[2] = tested on: EKVX NSCLC
[3] = tested on: SN12C renal
[4] = tested on: UO-31 renal
[5] = tested on: TK-10 renal
[6] = tested on: ACHN renal
[7] = tested on: A498 renal
[8] = tested on: CCRF-CEM leukemia
[9] = tested on: MOLT-4 leukemia
[10] = tested on: CAKI-1 renal

Row | Structure (SMILES) | growth [1] | growth [2] | growth [3] | growth [4] | growth [5] | growth [6] | growth [7] | growth [8] | growth [9] | growth [10]
1 | O=[N+]([O-])c1cc(Cl)cc(Cl)c1O | 103% | 96% | 101% | 84% | 95.1% | 99.4% | 106% | 98.7% | 106% | 
2 | O=C(CCCCC(=O)Oc1c(Cl)cc(Cl)cc1[N+](=O)[O-])Oc1c(Cl)cc(Cl)cc1[N+](=O)[O-] | 93.6% | 93.2% | 105% | 87.1% | 91.3% | 105% | 114% | 73.6% | 78.1% | 
3 | CCn1c2ccc(O)cc2c2c(C)c3c[n+](C)ccc3c(C)c21 | 40.9% | 73.7% | -32.6% (active) | 64.2% | 45.6% | 60.6% |  |  | 17.8% | 85.2%
4 | CCCCCCCCCCCCCCCCCC[n+]1ccc2c(C)c3c(c(C)c2c1)c1cc(O)ccc1n3CC | -33.1% (active) | 19.5% | 1.79% (active) | 39.8% | 17.8% | 25.7% |  |  | 19% | 71.1%
5 | CCN(CC)CCNc1ccc(C)c2sc3cc(Cl)ccc3c(=O)c12 | 36.5% | 71.3% | 35.6% | 26.9% | 50.6% | 28.1% | 53.5% | 11.6% | 1.35% (active) | 
6 | O=C1c2ccccc2-c2c1c1cccnc1c(=O)n2C[C@H](O)CO | 101% | 79.3% | 35.6% | 49.9% | 84.7% | 27.6% |  |  | 9.69% (active) | 65.5%
7 | CCn1cc(CNc2ccc(C(=O)Nc3ccc4ccccc4c3)cc2)c(C)n1 | 61% | 36.5% | 85.7% | 47.1% | 1.78% (active) | 69.5% |  |  | 15.5% | 53.6%
8 | O=C(CCCNC(=O)c1nc(-c2ccccc2)n(-c2ccccc2)n1)NO | 97.9% | 96.8% | 101% | 94.5% | 85.9% | 114% |  |  | 101% | 98%
9 | c1cncc(-c2csc(-c3c[nH]c4ccccc34)n2)c1 | 97.3% | 50.6% | 85.9% | 66.5% | 125% | 88% |  |  | 79.8% | 88.3%
10 | CN(C)CCCOc1ccc(OCCCN(C)C)c2c1C(=O)c1ccccc1C2=O | -53.4% (active) | 13.6% | 6.55% (active) | 62.7% | -6.02% (active) | 10.8% | -31.9% (active) | 2.78% (active) | 5.64% (active) | 
11 | CN(C)CCCOc1ccc(NC2=C(Cl)C(=O)C(Nc3ccc(OCCCN(C)C)cc3)=C(Cl)C2=O)cc1 | -40.2% (active) | -89% (active) | -91.6% (active) | -99% (active) | -98.7% (active) | -94.1% (active) | -49% (active) | -31.2% (active) | -23.4% (active) | 
12 | O=C(CN(C1CCCCC1)C1CCCCC1)Nc1ccc(S(=O)(=O)c2ccc(NC(=O)CN(C3CCCCC3)C3CCCCC3)cc2)cc1 | -35.4% (active) | -43.6% (active) | 30.6% | 10.2% | 56.1% | -33% (active) | 89.4% | -59.7% (active) | -25.2% (active) | 
13 | C=CCSC(CC)(CC)C(=O)NC | 109% | 104% | 101% | 94.4% | 102% | 107% | 104% | 101% | 93% | 
14 | CCNc1nc(C(F)(F)F)nc2c1sc(=S)n2-c1ccccc1 | 88.1% | 86.1% | 100% | 104% | 88.8% | 93.1% |  |  | 81.8% | 93.6%
15 | CN1CCc2c(sc3nc4n(-c5ccc(Cl)cc5)cnn4c(=O)c23)C1 | 118% | 87.2% | 98.9% | 84.1% | 116% | 109% |  |  | 104% | 97.4%
16 | CCOC(=O)c1sc2ncnc(Nc3ccc4c(cnn4C(=O)Nc4ccccc4)c3)c2c1C | 85% | 84.3% | 61.3% | 87.6% | 78.6% | 87.6% |  |  | 91% | 83.9%

Row | Structure (SMILES) | growth [1] | growth [2] | growth [3] | growth [4] | growth [5] | growth [6] | growth [7] | growth [8] | growth [9] | growth [10]
17 | CC(CN(C)C)Oc1ccc(OC(C)CN(C)C)c2c1C(=O)c1ccccc1C2=O (configuration not stated) | 41% | 70.7% | 33.5% | 63.5% | 42.7% | 28% | 59.6% | 28.9% | 9.9% (active) | 
18 | COc1cc(-c2nn(-c3cccc(NC(=O)CN4CCOCC4)c3)cc2-c2cccnc2)ccc1Cl | 82.1% | 95.8% | 85.4% | 68.6% | 125% | 87.6% | 93.3% | 70.9% | 74.3% | 
19 | C=C/C(C)=C/C[C@]1(C)[C@H](C)[C@@H](OC(=O)CCC)[C@H](O)[C@@]23C(=C[C@H](OC)C[C@@H]12)[C@@H](OC(=O)CCC)O[C@H]3OC(C)=O | -70.5% (active) | -33.7% (active) | -51.9% (active) | -90.7% (active) | -95.1% (active) | -94.4% (active) |  |  | -12.8% (active) | 0.0055% (active)
20 | CN1CCc2c(sc3nc4n(-c5ccc(Cl)cc5)c(=O)[nH]n4c(=O)c23)C1 | 96.5% | 101% | 107% | 89.7% | 88.3% | 106% |  |  | 99.1% | 93.1%
21 | COc1cc(-c2nn(-c3cccc(NC(=O)NCCNC(=O)c4ccccc4)c3)cc2-c2ccncc2)ccc1Cl | -20.9% (active) | 34.2% | 25.2% | 13.6% | 36.3% | 12.2% | -3.29% (active) | 7.68% (active) | 4.74% (active) | 
22 | CCOC(=O)CSc1nc(-c2cc(OC)ccc2OC)cc(-c2ccc(OC)cc2)c1C#N | 84.3% | 74.1% | 79.5% | 63% | 75.7% | 76.7% |  |  | 76.6% | 83.4%
23 | Cc1ccc(NCCN(C)CC(C)O)c2c(=O)c3ccc(Cl)cc3sc12 (configuration not stated) | 66.8% | 78.5% | 49.8% | 51.5% | 79.1% | 44.6% | 73.8% | 20.4% | 16.2% | 
24 | COc1cc2c3c(n([C@H]4CCOC4)c(=O)c2cc1OC)-c1cc2c(cc1C3=O)OCO2 | 99.8% | 60% | 22.9% | 10.6% | 90% | 0.59% (active) |  |  | 17.2% | 33.5%
25 | CCOC(=O)c1sc2ncnc(Nc3ccc(NC(=O)Nc4ccc(Cl)cc4)cc3)c2c1C | 87.2% | 74.4% | 60.5% | 54.9% | 89.4% | 64.4% |  |  | 66.3% | 83.9%
26 | CN1CCN(CCC(=O)Nc2cccc(-n3cc(-c4ccncc4)c(-c4ccc(Cl)c(O)c4)n3)c2)CC1 | 34.5% | 74.1% | 61.8% | 46.9% | 103% | 45.5% | 34.5% | 24.9% | 25.6% | 
27 | COc1ccc(C(=O)CSc2nc(-c3cc(OC)ccc3OC)cc(-c3ccc(OC)cc3)c2C#N)cc1 | 103% | 89.1% | 97.6% | 86.4% | 103% | 97.4% |  |  | 96.9% | 96.3%
28 | COc1ccc([C@H]2[C@H](C(=O)Nc3cccnc3)c3ccccc3C(=O)N2c2ccccc2)cc1 | 86.2% | 94.5% | 99.4% | 99.5% | 93% | 90.3% |  |  | 77.5% | 93.7%
29 | COCCn1cc(-c2nc(-c3cccnc3)cs2)c2cc(F)ccc21 | 106% | 90.8% | 95.7% | 107% | 80.4% | 101% |  |  | 79.3% | 103%
30 | CN(C)CCOc1cccc(NC2=C(Cl)C(=O)C(Nc3cccc(OCCN(C)C)c3)=C(Cl)C2=O)c1 | -73.8% (active) | -92.3% (active) | -76.3% (active) | -100% (active) | -100% (active) | -100% (active) | 77.1% | -26.6% (active) | -38.5% (active) | 
31 | CCOC(=O)c1cc(C(=O)c2cc(OC)c(OC)c(OC)c2)n2ncc3ccccc3c12 | 78.5% | 94.5% | 101% | 75.6% | 97.3% | 78.7% | 73.6% | 70.1% | 62% | 
